Measurements taken from PubChem BioAssay AID504850 (National Center for Advancing Translational Sciences (NCATS), 2011).
Out of some 2,300 compounds screened, about 1,200 (52%) were called active. About 34% were inconclusive and are not listed. Calls come from the whole dose curve; as a rule, active = well fitted inhibition curve with a large enough effect; inconclusive = small, poorly fitted or top-dose-only effect, or effect the other way; inactive = no such curve, though single readings can be large or run the other way. So high a share suggests a set chosen from earlier hits. The list shows a part of the results.

Test: Confirmation screen for delayed death inhibitors of the malarial parasite plastid, 48 hour incubation; note: nearly all actives have a fitted effect of over 65% in size
Details: P. falciparum-infected erythrocytes, luciferase growth; series mostly up to 28.7 µM
Procedure, shortened: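 Erythrocytes infected with luciferase-expressing P. falciparum (2% hematocrit, 0.1% parasitemia) incubated with compounds 48 hours at 37 C, 5% CO2, in RPMI/Albumax. Growth inhibition scored as reduced luminescence after detection reagent.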
Potency is the fitted concentration of half-maximal effect.

| SMILES | Potency |
| --- | --- |
| CCCNC(=O)COC(=O)c1ccccc1C(=O)c1ccc(Cl)c([N+](=O)[O-])c1 | 12.6 µM (active) |
| O=C(/C=C/c1ccccc1O)c1ccco1 | inactive |
| C=C1c2c(Cl)ccc(O)c2C(O)=C2C(=O)[C@]3(O)C(O)=C(C(N)=O)C(=O)[C@@H](N(C)C)[C@@H]3[C@@H](O)C12 (some centres undefined) | 3.98 µM (active) |
| O=C(C[C@@H]1C/C=C\CC[C@@H](Cc2ccc(F)cc2)C(=O)OC[C@@H]2CCCN2C1=O)NCCO | 12.6 µM (active) |
| CC[C@H]1OC(=O)[C@H](C)[C@@H](O[C@H]2C[C@@](C)(OC)[C@@H](O)[C@H](C)O2)C(C)[C@@H](O[C@@H]2O[C@H](C)C[C@H](N(C)C)[C@@H]2O)[C@](C)(OC)C[C@@H](C)C(=O)[C@H](C)[C@@H](O)[C@]1(C)O (some centres undefined) | inactive |
| CN(C)c1ccc(O)c2c1CC1CC3[C@@H](N(C)C)C(=O)C(C(N)=O)=C(O)[C@]3(O)C(=O)C1=C2O (some centres undefined) | 2.24 µM (active) |
| CN(C)c1cc[n+](Cc2c(Cl)cccc2Cl)cc1 | 2.24 µM (active) |
| CCSc1nnc(N2C(=O)c3ccc(C(=O)c4ccc(C(=O)O)cc4)cc3C2=O)s1 | inactive |
| COc1cccc(NC(=O)c2ccc(CN3CCN(c4ccccc4)CC3)cc2)c1 | 15.8 µM (active) |
| COCCCNC(=O)c1cc2cc3cc(OC)ccc3nc2o1 | 5.01 µM (active) |
| COc1ccccc1CCNC(=O)CCn1nc(C)c2c(C)n(-c3ccccc3)nc2c1=O | 14.1 µM (active) |
| CC(=O)c1c(C)cc(C)c(CSc2nc(C)cc(=O)[nH]2)c1C | inactive |
| O=C(Nn1c(-c2ccccc2)nc2ccccc2c1=O)c1ccco1 | inactive |
| Fc1ccc(C2CC(c3ccco3)=NN2c2ccccc2)cc1 (centres undefined) | inactive |
| CCOc1cc(/C=C/C(=O)Nc2ccc(C(=O)NCCN(CC)CC)cc2)ccc1OCC(C)C | 1.78 µM (active) |
| COc1ccc([N+](=O)[O-])c(S(=O)(=O)c2ccccc2)n1 | inactive |
| COC(=O)[C@@H]1C[C@]2(OC(=O)c3ccccc3)C=CC(=O)C[C@@H]2N1C(=O)OCc1ccccc1 | 14.1 µM (active) |
| COc1ccc(S(=O)(=O)N2CCC(C(=O)Nc3ccccc3N3CCCCC3)CC2)cc1OC | 11.2 µM (active) |
| COc1ccc(/C=N/NC(=O)c2cc(-c3ccccc3)nc3ccccc23)cc1O | inactive |
| Cc1ccccc1C(=O)N1CCN(c2ccc(NC(=O)c3ccc([N+](=O)[O-])o3)cc2)CC1 | 10 µM (active) |
| CCCCN(C)C(=O)C1CCC(CNS(=O)(=O)c2ccc3c(c2)CC(C)N3C(=O)C2CC2)CC1 (centres undefined) | 12.6 µM (active) |
| CN(Cc1ccc(Cl)c(Cl)c1)C(=O)C1=CC=CN2CCS(=O)(=O)N=C12 | 7.94 µM (active) |
| O=c1[nH]c(C2CCN(S(=O)(=O)c3cccc([N+](=O)[O-])c3)CC2)nc2c1nnn2Cc1ccccc1 | 10 µM (active) |
| CCOC(=O)C1CCN(C(=O)CCc2nnc3ccc(NCc4ccco4)nn23)CC1 | 10 µM (active) |

| SMILES | Potency |
| --- | --- |
| Nc1[nH]nc2nc(NCc3ccccc3)c3c(c12)CCN(Cc1ccccc1)C3 | 15.8 µM (active) |
| CS(=O)(=O)Nc1ccc(C2=NN(C(=O)c3ccco3)C(c3ccc(F)cc3)C2)cc1 (centres undefined) | 12.6 µM (active) |
| O=C(COc1ccccc1)N1c2ccccc2Sc2ccccc21 | 14.1 µM (active) |
| CCOc1ccc2c(c1)C(c1ccccc1)=NNC(c1ccccc1)=N2 | 12.6 µM (active) |
| COc1ccccc1NC(=S)NCc1cccs1 | inactive |
| CCCOc1cc(NCc2ccccc2)c2ncn(C(C)C)c2c1 | 5.01 µM (active) |
| CCOc1ccccc1NC(=O)c1cc(S(=O)(=O)NCc2ccco2)ccc1F | 12.6 µM (active) |
| COc1ccc(/C=C/C(=O)c2ccc([N+](=O)[O-])o2)cc1OC | 11.2 µM (active) |
| CO[C@@H]1[C@@H](OC2OC(C)C(OC3CC(C)(O)C(OC(=O)CC(C)C)C(C)O3)C(N(C)C)C2O)[C@@H](CC=O)C[C@@H](C)C(=O)/C=C\C2O[C@H]2C[C@@H](C)OC(=O)C[C@H]1OC(C)=O (some centres undefined) | 7.08 µM (active) |
| Nc1nnnn1/N=C/C(Br)=C/c1ccccc1 | 12.6 µM (active) |
| O=C(Cc1cn2ccsc2n1)Nc1nc2c(s1)CCCC2 | inactive |
| CCOc1ccc(S(=O)(=O)N2CCCC(C(=O)NC3CC3)C2)cc1Cl (centres undefined) | 12.6 µM (active) |
| CCOC(=O)c1c(-c2ccc(C)cc2C)csc1NC(=O)CSc1nnnn1C | 4.47 µM (active) |
| C/C1=C\CCC2C(/C=C(\C)CC1)OC(=O)C2CN1CCCCC1 (centres undefined) | 12.6 µM (active) |
| O=C(NCc1ccccc1)C1=C[C@@H](c2coc3ccccc3c2=O)C[C@@H](OCc2ccc(CO)cc2)O1 | 10 µM (active) |
| Nc1nc(N)nc(-c2cc([N+](=O)[O-])ccc2O)n1 | inactive |
| C=CCNC(=O)c1oc2ccc(S(=O)(=O)N3CCCCC3)cc2c1C | 14.1 µM (active) |
| CCCSc1nc2c(cnn2-c2ccccc2)c(=O)[nH]1 | inactive |
| Cc1ccc(C(=O)NNc2c3ccccc3nc3ccccc23)cc1 | 15.8 µM (active) |
| CCOc1ccccc1NC(=S)N1CCN(c2cccc(OC)c2)CC1 | inactive |
| O=S(=O)(c1ccc(OCc2ccc(Br)cc2)cc1)N1CCOCC1 | 11.2 µM (active) |
| Clc1cccc(OCCCCCN2CCOCC2)c1 | inactive |
| Cc1cc(=O)oc2ccc(OCC(=O)N3CCc4ccccc43)cc12 | 10 µM (active) |
| O=C(c1ccsc1)N1CCCC(N2CCN(c3cccc(C(F)(F)F)c3)CC2)C1 (centres undefined) | 14.1 µM (active) |

| SMILES | Potency |
| --- | --- |
| COc1cccc(-c2ccc3ncnc(NCc4cccs4)c3c2)c1 | 11.2 µM (active) |
| Cc1ccc(NC(=O)CN(C)C(=O)c2cccc(S(=O)(=O)NCc3ccco3)c2)cc1 | inactive |
| Cc1cc(C(C)(C)C)cc(C)c1CCNC(=O)c1c(C)noc1C | 12.6 µM (active) |
| O=C(Nc1ccncc1)c1ccc(Cl)c(S(=O)(=O)N2CCCC2)c1 | 11.2 µM (active) |
| CC(C)C(=O)N1CCN(c2ccc(NC(=O)c3ccco3)cc2Cl)CC1 | 7.94 µM (active) |
| O=C(COc1ccccc1Cl)NC(=S)N1CCc2ccccc21 | 12.6 µM (active) |
| CC(=O)/C=C/c1ccccc1Oc1c(F)c(F)nc(F)c1F | 10 µM (active) |
| O=c1c(Cl)c(Cl)cnn1Cc1nnc(-c2ccc(Cl)cc2)o1 | 14.1 µM (active) |
| CCCCNC(=O)c1ccc(CS(=O)(=O)c2cccc(C(F)(F)F)c2)o1 | inactive |
| CCC(C)NC(=O)c1cc(Cl)c(NC(=O)C2=C(C)OCCS2)cc1OC (centres undefined) | 11.2 µM (active) |
| O=[N+]([O-])c1ccc(Sc2cccc3cccnc23)c([N+](=O)[O-])c1 | 4.47 µM (active) |
| COc1ccc(NS(=O)(=O)c2ccc(N3CCOCC3)c(NC(=O)c3ccc(OC)cc3)c2)cc1 | 11.2 µM (active) |
| COc1ccc(S(=O)(=O)NCc2ccco2)cc1-c1nnc2c3ccccc3c(C)nn12 | 11.2 µM (active) |
| CCc1ccc(/C=N/n2c(C)cc(C)c(C#N)c2=O)cc1 | 6.31 µM (active) |
| CSc1ccccc1OCc1cc(C(=O)N(C)CCc2c(C)n[nH]c2C)no1 | 12.6 µM (active) |
| CCC/C(C#CCCN1C(=O)c2ccccc2C1=O)=C1/c2ccccc2C(=O)N1c1ccccc1 | 7.94 µM (active) |
| S=c1[nH]nc(COc2ccccc2)n1/N=C/C(Cl)=C/c1ccccc1 | 14.1 µM (active) |
| Cc1cccc(NC(=O)Cc2coc3ccc4ccccc4c23)n1 | 12.6 µM (active) |
| CCCC(=O)Nc1nnc(CC(=O)N2CCCC2)s1 | inactive |
| O=C(NNc1c2ccccc2nc2ccccc12)C(O)c1ccccc1 (centres undefined) | 12.6 µM (active) |
| CCOc1ccc2c(c1)sc(N)[n+]2Cc1cc(C)cc2cccnc12 | 5.62 µM (active) |
| O=C(N/N=C/c1cccn1-c1ccc([N+](=O)[O-])cc1)c1cccnc1 | 10 µM (active) |
| COc1ccc(-c2cc(C(=O)N/N=C/c3sccc3C)c3ccccc3n2)c(OC)c1 | 12.6 µM (active) |
| COc1ccc(/C=C/C(=O)c2ccccc2)cc1Cn1nnc2ccccc21 | 10 µM (active) |

| SMILES | Potency |
| --- | --- |
| CCOc1ccccc1CNC(=O)c1cc2oc3ccccc3c2n1CC | 14.1 µM (active) |
| Cc1[nH]c2ccccc2c1/C=N/NC(=O)CNC(=O)Cc1ccccc1 | inactive |
| CCN(CC)S(=O)(=O)c1ccc(C2=NOC3(C2)N(C)c2ccccc2C3(C)C)cc1 (centres undefined) | 12.6 µM (active) |
| CCOC(=O)C1CCN(c2c(NCc3ccc(C(=O)NCCC(C)C)cc3)c(=O)c2=O)CC1 | 2.24 µM (active) |
| CCCCN(CCCC)CC(O)c1cc(Cl)cc2c1-c1ccc(Cl)cc1/C2=C/c1ccc(Cl)cc1 (centres undefined) | 0.0562 µM (active) |
| Cc1cc(C(=O)NC2CCCc3c2cnn3-c2cccc(C)c2C)no1 (centres undefined) | inactive |
| CCc1cc(SC#N)ccc1N | 10 µM (active) |
| NNc1nc(-c2ccccc2Cl)c2cc(Br)ccc2n1 | 11.2 µM (active) |
| CCOC(=O)Cn1nnnc1C(CC)N(Cc1cccs1)Cc1cc2ccc(OC)cc2[nH]c1=O (centres undefined) | 10 µM (active) |
| Cc1c(OC(C)C(=O)NCc2cccnc2)ccc2c3c(c(=O)oc12)CCCC3 (centres undefined) | 1.58 µM (active) |
| CC(C)Cc1ccc(CN2CCCC(NC(=O)CCn3cnnn3)C2)cc1 (centres undefined) | inactive |
| O=C(NCc1ccccc1)c1c[nH]c2ccccc2c1=O | 14.1 µM (active) |
| COc1ccc(-c2nc(N3CCN(C)CC3)sc2-c2ccc(OC)cc2)cc1 | 15.8 µM (active) |
| Cc1ncc(CO)c(/C=N/NC(=S)Nc2ccc(F)cc2)c1O | 12.6 µM (active) |
| O=C(NC1CCCC1)C(c1ccncc1)N(Cc1ccco1)C(=O)c1ccc(-c2ccccc2)[nH]1 (centres undefined) | 11.2 µM (active) |
| Cc1ccc[n+](CC(=O)Nc2ccc(N(C)C)cc2)c1 | inactive |
| C#CCOCCOCCOCCNc1nc(N2CCN(C(=O)Cn3cc(CC(C)O)nn3)CC2)nc(N2CCN(C(=O)[C@H](C)n3cc(CCCN=C(N)N)nn3)CC2)n1 (some centres undefined) | inactive |
| O=C(CCCN1C(=O)/C(=C\c2cccs2)SC1=S)Nc1ccc(O)cc1 | 11.2 µM (active) |
| O=C(CCl)NCCN1C(=O)S/C(=C\c2cccnc2)C1=O | 7.94 µM (active) |
| O=C(NC(Cc1c[nH]c2ccccc12)C(=O)Nc1ccc(F)cc1)c1cccs1 (centres undefined) | 7.08 µM (active) |
| CCOc1cccc2sc(NC(=O)CCS(=O)(=O)c3ccccc3)nc12 | 11.2 µM (active) |
| O=C(c1[nH]ncc1-c1cccc(Br)c1)C1CO1 (centres undefined) | 12.6 µM (active) |
